Here are results for 40 molecules from PubChem BioAssay (Tox21).

SMILES strings stand for the structures. Values joined by “and” are separate entries in the source; they are usually repeats but may differ in a detail not shown here. Equal values may be shown once. Results filed as inconclusive are left out. Active and inactive are the calls of the source. Calls come from the whole dose curve.
% is set by controls: 0 for no effect and ±100 for the full control effect; potency is the fitted concentration of half-maximal effect.

The assay can be described thus: Nuclear factor erythroid 2-related factor 2/antioxidant responsive element (Nrf2/ARE) small molecule agonists: luciferase reporter gene qHTS assay in human keratinocytes (AID 1919969). Note: nearly all actives have a fitted effect of over 35% in size. The following applies: KeratinoSens HaCaT ARE-luciferase, luminescence, 24 h; series mostly up to 92.4 µM; activity, positive = activation: at the top concentration. The text has this: National Center for Advancing Translational Sciences [NCATS]
Division of Preclinical Innovation [DPI]
U.S. Environmental Protection Agency [EPA]
National Institutes of Environmental Health Sciences [NIEHS]
National Toxicology Program [NTP]
U.S. Food and Drug Administration [FDA]
Oxidative stress has been implicated in the pathogenesis of a variety of diseases ranging from cancer to neurodegeneration. The antioxidant response element (ARE) signaling pathway plays an important role in the amelioration of oxidative stress. The KeratinoSens (Givaudan, Switzerland) is an in vitro test method which quantifies luciferase induction as a measure of activation of Keap1-Nrf2-antioxidationt/electrophile response element (ARE) dependant pathway in HaCaT human keratinocytes stably transfected with a selectable plasmid. The KeratinoSens assay is a cell-based assay with a reporter cell line to detect potential skin sensitizers by their ability to induce the Nrf2/ARE-response. The activation of the report gene under culture conditions can be detected by ONE-Glo Luciferase Assay System (Promega, Madison, WI). This cell line has been used to screen the Tox21 10K compound library to identify agonists that induce oxidative stress. The cytotoxicity of the Tox21 compound library against the KS-ARE cell line was tested in parallel by measuring the cell viability using CellTiter- Fluor assay system (Promega, Madison, WI) in the same wells.
HaCaT derived cell line KeratinoSens were dispensed at 1,500 cells/5uL/well in 1536-well white wall/solid bottom plates using a Multidrop Combi (ThermoFisher Scientific, Waltham, MA) dispenser. After the assay plates were incubated at 37 C/5% CO2 for 5 h, 23 nL of compounds dissolved in DMSO, positive controls or DMSO only was transferred to the assay plate by a pintool workstation (Kalypsys, San Diego, CA). The plates were incubated at 37 C/5% CO2 for 23 h, followed by addition of 1uL/well of CellTiter-Fluor reagent into the assay plates using a Flying Reagent Dispenser (Aurora Discovery, San Diego, CA) for cell viability readout that measures cytotoxicity. After 1 h incubation at 37 C/5% CO2 the fluorescence intensity was measured using a ViewLux (PerkinElmer, Shelton, CT) plate reader. Then 4uL/well of One-Glo were added using a Flying Reagent Dispenser. After the plates were incubated at room temperature for 30 min, the luminescence intensity in the assay plates was measured using ViewLux plate reader.
(In general: In a reporter assay the amount or activity of a reporter protein is the signal.)
Turning to `CC(C)(c1ccc(O)c(-c2ccccc2)c1)c1ccc(O)c(-c2ccccc2)c1`, the “activity, positive = activation” value is -42.3% (inactive).

Consider `[Cl][Sn]([Cl])([Cl])[Cl]`, for which the “activity, positive = activation” value is -0.552% (inactive). As to `CN=CNc1ccc(C)cc1C`, the “activity, positive = activation” value was -2.99% (inactive). For `CC#Cc1cc(C)nc(Nc2ccccc2)n1`, the Potency is 48.5 µM (active). For the molecule `COC(=O)C(C)N(C(=O)Cc1ccccc1)c1c(C)cccc1C` (stereo not given), the “activity, positive = activation” value was 7.49% (inactive). For the molecule `SCc1ccco1`, the Potency was 68.6 µM (active).

`CCc1cc2c(s1)-n1c(C)nnc1CN=C2c1ccccc1Cl`: the “activity, positive = activation” value was -18.4% [at 42.5 µM] (inactive).

Turning to `CCC1(CCC(C)C)C(=O)NC(=O)NC1=O`, the “activity, positive = activation” value is -2.86% (inactive).

Take `C[C@]12Cc3nonc3C[C@@H]1CC[C@@H]1[C@@H]2CC[C@@]2(C)[C@H]1CC[C@]2(C)O`: the “activity, positive = activation” value is -9.55% [at 42.5 µM] (inactive).

`Oc1ccc2ccc3cccc4ccc1c2c34`: the Potency was 61.1 µM (active). Turning to `COc1cccc2c1cc([N+](=O)[O-])c1c(C(=O)O)cc3c(c12)OCO3`, the Potency is 12.2 µM (active). Consider `CCC[CH2][Sn]([CH2]CCC)([CH2]CCC)[O]C(=O)c1ccccc1`, for which the Potency was 0.969 µM (active). For the molecule `Cc1ncsc1CCCl`, the “activity, positive = activation” value was -4.57% [at 42.5 µM] (inactive). As for `O=S(=O)(c1ccc(Cl)cc1)c1ccc(Cl)cc1`, the “activity, positive = activation” value is -0.337% (inactive).

Turning to `NCCc1cc(O)c(O)cc1O`, the “activity, positive = activation” value was -4.39% [at 42.5 µM] (inactive). For the molecule `N#CCc1ccc(Cl)cc1`, the “activity, positive = activation” value was -2.97% (inactive).

For `CCCN(CCCl)c1c([N+](=O)[O-])cc(C(F)(F)F)cc1[N+](=O)[O-]`, the “activity, positive = activation” value is 9.69% (inactive). On to `CCCCCCCCP(=O)(O)O`, for which the “activity, positive = activation” value is -9.34% (inactive). Regarding `CCC(C)(c1ccc(O)cc1)c1ccc(O)cc1`, the “activity, positive = activation” value is 15.7% (inactive). Consider `O=[N+]([O-])c1ccc(O)c([N+](=O)[O-])c1`, for which the Potency entry was “inactive”. In the case of `COP(N)(=S)OC`, the “activity, positive = activation” value was 0.386% (inactive). As to `O=C(O)COc1ccc(Cl)cc1`, the “activity, positive = activation” value was -10.5% (inactive). Same read-out and setting: for `Cc1cccc(Cc2cnc[nH]2)c1C` the value was -0.378% [at 42.5 µM] (inactive); for `CCOP(=O)(OCC)Oc1nc(Cl)c(Cl)cc1Cl`, 7.49% (inactive); for `c1ccc2c(c1)CCNC2`, 0.309% (inactive).

For `c1ccc2cc3c(cc2c1)-c1cccc2cccc-3c12`, the “activity, positive = activation” value is 25.6% (inactive). Same read-out and setting: for `CC(C)(C)C(O)/C(=C\c1ccc(Cl)cc1Cl)n1cncn1` (stereo not given) the value was -9.9% (inactive); for `COc1ccc(OC)c(CC(C)N)c1` (stereo not given), 0% (inactive). As to `c1cc(OCC2CO2)ccc1Cc1ccc(OCC2CO2)cc1` (stereo not given), the Potency was 27.4 µM (active) and 27.3 µM (active). `O=[N+]([O-])c1cccc2cccnc12`: the “activity, positive = activation” value was 1.14% (inactive). Consider `C=CC(=O)N(C)C`, for which the “activity, positive = activation” value was -6.55% (inactive). On to `ClCCCCl`, for which the “activity, positive = activation” value is -7.35% (inactive). Regarding `Cc1nnc2n1-c1sc(CCc3ccc(CC(C)C)cc3)cc1C(c1ccccc1Cl)=NC2C` (stereo not given), the “activity, positive = activation” value was -48.6% [at 42.5 µM] (inactive). As for `O=C(CCl)C(Cl)Cl`, the Potency is 7.77 µM (active). Consider `C=CC(=O)OCCN(C)C`, for which the “activity, positive = activation” value is 0.326% (inactive). Regarding `CN(C)CCc1c[nH]c2cccc(O)c12`, the Potency is 67.9 µM (active). `BrCCCCBr`: the “activity, positive = activation” value is 23% (inactive). On the same count and under the same terms, for `CC(C)NCC(O)c1ccccc1Cl` (stereo not given) the value was -4.65% [at 42.5 µM] (inactive); for `Nc1ccccc1C(=O)OC/C=C/c1ccccc1`, 3.43% (inactive). In the case of `Cl/C=C\Cl`, the “activity, positive = activation” value is 0.656% (inactive).
